The list is not random: actives were taken first. Their share in the collection is about 8.9%.
DRD3 agonist = qHTS of D3 Dopamine Receptor Agonist: qHTS; D(3) dopamine receptor (Homo sapiens), P35462; max activation, %; AID 652048, 2013; D3R DiscoveRx beta-arrestin cells, luminescence, 90 min; 0.58% of 410,000 active; in the data active = max activation above about 30%; also: 0% is about no effect
Target sequence (P35462 whole entry, looked up): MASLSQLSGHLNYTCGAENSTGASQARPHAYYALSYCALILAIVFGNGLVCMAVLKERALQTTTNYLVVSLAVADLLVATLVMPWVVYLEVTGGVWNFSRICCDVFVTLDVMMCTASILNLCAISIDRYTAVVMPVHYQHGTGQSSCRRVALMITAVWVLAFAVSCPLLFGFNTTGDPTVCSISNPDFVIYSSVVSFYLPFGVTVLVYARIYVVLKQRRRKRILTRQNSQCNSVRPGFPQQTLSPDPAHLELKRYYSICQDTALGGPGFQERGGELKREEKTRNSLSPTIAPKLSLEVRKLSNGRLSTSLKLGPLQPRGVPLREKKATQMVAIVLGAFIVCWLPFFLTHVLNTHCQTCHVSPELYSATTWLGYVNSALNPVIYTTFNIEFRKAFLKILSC
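Agonist-mode cell screen: cells plated at 1500/well and incubated overnight at 37 °C, then exposed to library compounds for 90 min at 37 °C. Detection reagent was added for 30–60 min at room temperature, and luminescence was read.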
SW480 rereplic = A quantitative high throughput screen for small molecules that induce DNA re-replication in SW480 colon adenocarcinoma cells; SW480 DNA re-replication, Hoechst DNA content imaging, 48 h; Potency, µM (doses to about 46.1 µM), for the others: at the top dose re-replication activation, actives largely listed as activators; 1.8% of 340,000 active; also: potency is read from the fitted curve at half-maximal effect; % of control where 0% means no effect; nearly all actives have a fitted effect of over 55% in size
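First, 250 cells per well were seeded. Next, compound or vehicle (23 nL) was pinned in, plates sat 48 hr at 37 C. Finally Hoechst was added for 40 min before fluorescence scanning.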
KB-V1 cytotox = qHTS assay for MDR1-selective chemotherapeutics: Primary screen using the drug-selected MDR subline cells KB-V1 | Potency, µM (highest dose often 46.1 µM), usual class: cytotoxic | 3.4% of 400,000 active | AID 1347076, 2019 | KB-V1 MDR cells viability, CellTiter-Glo, 72 h; also: potency is read from the fitted curve at half-maximal effect; % is scaled to controls: 0 for no effect and ±100 for the full control effect; nearly all actives have a fitted effect of over 60% in size
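KB-V1 MDR subline cells in DMEM (phenol-red free, 10% FBS) exposed to compounds in qHTS concentration series for 72 h at 37 degrees C. Viability read by CellTiter-Glo luminescence; concentration-effect curves fitted after normalization and correction.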
MCF10A rereplic = A quantitative high throughput screen for small molecules that induce DNA re-replication in MCF 10a normal breast cells. MCF 10A DNA re-replication, Hoechst nuclear intensity, 48 h. Potency, µM (titrated, usually from 46.1 µM), without a hit: at the top dose activity, positive = re-replication, usual class: activators. 2.9% of 350,000 active; also: potency is read from the fitted curve at half-maximal effect; % of control where 0% means no effect; nearly all actives have a fitted effect of over 50% in size
D3 antag = qHTS of D3 Dopamine Receptor Antagonist: qHTS. max response, negative = inhibition, %. D(3) dopamine receptor (Homo sapiens), P35462. D3R cells, DiscoveRx beta-arrestin luminescence, antagonist mode; active compounds read low. 2.5% of 360,000 active; in the data active = max response below about -50%; inconclusive = no clear call, values can overlap the other calls; also: % is scaled to controls: 0 for no effect and ±100 for the full control effect
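Cells plated overnight at 1500 cells/well, then exposed to library compounds with dopamine controls for 90 minutes at 37 degrees C. DiscoveRx reagent added for 30–60 minutes at room temperature; luminescence read, quantitative HTS format.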
KB-3-1 cytotox = qHTS assay for MDR1-selective chemotherapeutics: Primary screen using the parental adenocarcinoma cell KB-3-1. KB-3-1 viability, CellTiter-Glo ATP luminescence, 72 h. Potency, µM (top dose mostly 46.1 µM), most hits filed as cytotoxic. 1.4% of 400,000 active. AID 1347075, 2019; also: potency is read from the fitted curve at half-maximal effect; % is scaled to controls: 0 for no effect and ±100 for the full control effect; nearly all actives have a fitted effect of over 60% in size
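Luminescent ATP read-out (CellTiter-Glo) measures survival of drug-naive KB-3-1 cells after 72 h compound exposure at 37 °C. Titration series was screened from lowest to highest concentration, with DMSO vehicle plates as background controls.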
* hit, by the source's call; i = inactive; u = inconclusive; x = no result shown; [ ] = remark or other dose. Unless noted, calls follow the shape of the dose curve; as a rule, active = well fitted curve in the direction sought with a large enough effect; inconclusive = small, poorly fitted or top-dose-only effect, or another doubt; inactive = no such curve, though single readings can be large; an effect the other way counts as inactive or inconclusive.

SMILES | DRD3 agonist | SW480 rereplic | KB-V1 cytotox | MCF10A rereplic | D3 antag | KB-3-1 cytotox
COc1ccc(CCNC(=O)CSc2cn(CCNC(=O)c3c(F)cccc3F)c3ccccc23)cc1OC | 4 | x | i | x | x | i
CC(C)CN1CCN(CC#Cc2ccccc2)CC1CCO (configuration not stated) | -2 | -22% | i | 0.65µM* | -1 | i
CCOc1ccc(-c2cn[nH]c2N)cc1 | -21 | u | i | 18µM* | -15 | i
CC1(C)CC(=O)C2=C(C1)OC1=C(C(=O)CC(C)(C)C1)C2c1cccc([N+](=O)[O-])c1 | -13 | x | i | x | -78* | i
COc1ccc(-c2csc(NC(=S)NC(=O)c3ccco3)n2)cc1Br | 1 | 21% | u | u | -6 | u
CCc1cc(/C=C/c2ccnc3ccccc23)ccc1N(C)C | x | x | u | x | x | 6.5µM*
N#CC1=C(N)N2C(=C(C#N)C1c1ccc(Br)cc1)Nc1ccccc12 (configuration not stated) | 10 | 16µM* | i | 2.1µM* | 27 | i
C=C1NN(Cc2ccccc2)C(=O)N1c1ccc(OC)cc1 | x | x | i | x | x | i
O=C1Nc2ccc3c(c2C1=Cc1cc2c(cc1Br)OCO2)OCO3 | -1 | 18µM* | u | 5.2µM* | -28 | 5.2µM*
CC(NC(=O)COc1ccc(-c2nnco2)cc1)c1ccc(Cl)cc1Cl (configuration not stated) | -7 | x | 21µM* | 5% | -7 | u
c1ccc(SCCOCCN2CCc3ccccc3C2)cc1 | -29 | 1% | i | 3% | -78* | i
NC(=S)NN=C1c2cc(Cl)ccc2-c2c1cc(Cl)cc2[N+](=O)[O-] | 5 | u | 15µM* | 20% | -5 | 6.5µM*
COc1ccc(C(=O)N2CCN(c3nc(C4CC4)nc4sc(C)c(C)c34)CC2)cc1 | -5 | 14% | 23µM* | u | -7 | u
COc1ccc(CN(C)C(=O)c2cccc(NS(=O)(=O)c3ccccc3)c2)cc1F | -16 | -2% | 8.2µM* | 3% | -2 | i
COc1ccc2cc(S(=O)(=O)NCc3cccnc3)ccc2c1 | 9 | -3% | i | 10% | -2 | i
O=C(COc1ccc(/C=N/NC(=O)C(=O)N2CCCCCC2)cc1)Nc1ccccc1Cl | 3 | 2% | 18µM* | u | 1 | i
COc1ccc(C2OC(=O)CC2C(=O)NC2CCCCCC2)cc1OC (configuration not stated) | 1 | u | 13µM* | 7% | 17 | i
O=C(Nc1ccccc1Cl)Nc1ccccc1Cl | -3 | 15% | i | -3% | 7 | i
CC1CN(CCOc2ccc(F)cc2)CC(C)O1 (configuration not stated) | -21 | -28% | i | 8% | -14 | i
O=C(c1ccc(Cl)c(Cl)c1)N1CCC(=O)N(C(COCc2cccc(C(F)(F)F)c2)Cc2ccccc2)CC1 (configuration not stated) | -3 | 18µM* | u | u | -21 | u
COc1ccc(C(CNC(=O)c2ccc(OC)c(S(=O)(=O)N3CCCC3)c2)N2CCCC2)cc1 (configuration not stated) | -23 | -19% | i | -4% | -83* | i
CCCCn1c(SCC(=O)Nc2ccc(OC)cc2)nc2ccc(N3CCOCC3)cc2c1=O | -5 | -6% | i | 24% | -4 | i
COc1ccc2c(c1)[C@@H]1[C@H](CO2)[C@H](c2ccccc2)[C@]2(C)C(=O)Nc3ccc(C)cc3C(=O)N12 | 3 | 11% | u | 1% | -2 | u
Cc1cn(C(=O)c2ccccc2)c(=S)n1-c1ccc(Br)cc1 | 17 | 19% | 15µM* | u | 8 | i
CSc1cccc(NC(=O)CN(Cc2ccc(Cl)cc2)S(C)(=O)=O)c1 | -11 | -1% | 12µM* | 2% | -6 | i
SMILES | DRD3 agonist | SW480 rereplic | KB-V1 cytotox | MCF10A rereplic | D3 antag | KB-3-1 cytotox
Cc1ccc2c(=O)cc(C(=O)N(Cc3ccc(C(C)(C)C)cc3)C3CCS(=O)(=O)C3)oc2c1 (configuration not stated) | -1 | x | u | x | x | u
CCN(CC)C(=O)c1sc2c(c1C)c(=O)n(Cc1ccccc1)c(=O)n2Cc1ccccc1C | -9 | x | u | x | x | u
Cc1ccccc1OCCNC(=O)CNC(=O)c1ccccc1O | 4 | -7% | 16µM* | 12% | -14 | i
CC(NC(=O)c1cccc(NC(=O)c2nsc3ccccc23)c1)c1ccccc1 (configuration not stated) | 1 | x | i | x | x | i
Cc1ccccc1NC(=S)NC1CCN(Cc2ccccc2)CC1 | -29 | 0% | u | 0% | -50* | i
Cc1cc(C(=O)N2CCN(c3ccc([N+](=O)[O-])cc3)CC2)c(C)o1 | 1 | 4.1µM* | i | 3.7µM* | -3 | i
COc1ccc(C[C@H]2CN3C(=NC[C@@H]3Cc3ccc(O)cc3)N2CCNC(=O)c2ccc(C)c(Br)c2)cc1 | -67 | -19% | i | 5% | -98* | 16µM*
CCOC(=O)c1ccc2c(c1)N(Cc1cccc([N+](=O)[O-])c1)C(=O)c1ccccc1S2 | -6 | x | u | x | x | i
Fc1ccccc1-c1nnc2c3ccccc3nc(N3CCOCC3)n12 | 2 | 0% | i | 2% | 2 | i
CCOc1ccc2nc(N3CCCC(C(=O)Nc4ccc(OC)c(Cl)c4)C3)sc2c1 (configuration not stated) | 5 | x | i | x | x | i
COc1ccc(/C=C2/SC(=S)NC2=O)cc1OCc1ccccc1 | 9 | 24% | i | u | 8 | i
Cc1ccc(-c2nc(CNC(=O)NC3CCCCC3)c(C)o2)cc1 | 8 | x | i | x | x | i
COc1ccc(/C=N/Nc2nccnc2Cl)c(OC)c1 | -3 | 5% | i | 3% | 8 | i
O=c1[nH]c(=O)n(Cc2ccco2)c2c1C(C(F)(F)F)(C(F)(F)F)N=C(c1ccc(F)cc1)N2 | 56* | 1% | u | 18% | 48 | u
CC(=O)Oc1c(Br)cc(N(C(C)=O)S(=O)(=O)c2ccccc2)c2ccccc12 | 5 | u | u | 16µM* | -27 | u
CCOC(=O)N1CCN(C(=O)CSCc2nc(-c3ccccc3F)oc2C)CC1 | -1 | -9% | u | -2% | -14 | u
CC(NC(=O)C1CCN(S(=O)(=O)c2ccc3c(c2)oc(=O)n3C)CC1)c1ccccc1 (configuration not stated) | -4 | x | i | x | x | i
CCCCCCCCN1[C@@H](CC(=O)O)c2ccc(/C=C/C(=O)O)cc2S1(=O)=O | x | x | i | x | x | i
O=C1c2cccc3cccc(c23)C(=O)N1CCN1CCN(C(=S)Nc2ccc(Cl)cc2)CC1 | -5 | -2% | i | -4% | -24 | i
COc1ccc(-c2nnc(SCC(=O)Nc3ccc(Cl)cc3)s2)cc1 | -6 | x | i | x | x | i
CCN(CC(=O)Nc1c(F)cccc1F)C(=O)c1ccc2c(c1)C(=O)N(c1ccccc1C)C2=O | 1 | x | i | x | 23 | i
O=C(CN1CCOCC1)Nc1ncc(Cc2cccc(Cl)c2)s1 | 1 | 8.2µM* | i | u | 3 | i
